As usually defined, the AC50 is the midpoint of the concentration-response curve, whichever way the signal moves.

These results are taken from PubChem BioAssay (EPA / NIEHS).

“And” between values parts separate entries of the source, which are not always exact repeats. Identical values can stand only once. A structure can be active in one record and inactive in another. The source made the active and inactive calls. Rule for the calls: active = hit-call score of the fitted dose curve at least 0.9, where 1 is the maximum; inactive = score below 0.9.

Assay [1] is described as follows: ATG_EGR_CIS: Attagene CIS-FACTORIAL HepG2 Assay for human Early Growth Response 1 (EGR1) (AID 2282938). The following applies: HepG2 Attagene CIS-FACTORIAL EGR reporter mRNA; actives raise or lower the signal. An outline of the steps:
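HepG2 cells transiently transfected with cis-element-driven multiplexed reporter units, dosed for 24 h. EGR1-element reporter mRNA quantified by RT-PCR, 6-FAM labelling, HpaI digestion and capillary electrophoresis; bidirectional fit versus DMSO.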

Assay [2] is described as follows: ATG_M_19_CIS: Attagene CIS-FACTORIAL HepG2 Assay for M19 Transcription Factor (Internal Marker) (AID 2282939). The conditions noted are these: HepG2 Attagene CIS-FACTORIAL M19 internal marker reporter; actives raise or lower the signal. An outline of the steps: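 Internal marker readout, fitted in both directions against DMSO, from HepG2 cells carrying transfected cis-element reporter constructs; RT-PCR and capillary electrophoresis of reporter mRNA after 24 h exposure.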

Assay [3] can be described thus: ATG_Ets_CIS: Attagene CIS-FACTORIAL HepG2 Assay for human Erythroblast Transformation Specific (ETS) (AID 2282941). The conditions noted are these: HepG2 ETS cis-reporter transcription, actives raise or lower the signal. The essentials:
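Human HepG2 hepatoma cells were transiently transfected with promoter-driven reporter constructs and treated for 24 hours. Reporter transcripts were quantified by RT-PCR with fluorescent primer extension; bidirectional curve fitting used DMSO as reference.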

For assay [4], the target named is Hepatocyte nuclear factor 3-beta (Homo sapiens) (UniProt Q9Y261). In words: ATG_FoxA2_CIS: Attagene CIS-FACTORIAL HepG2 Assay for human Forkhead box A2 (FOXA2) (AID 2282942). The conditions noted are these: HepG2 cis-reporter transcription factor activity, 24 h; actives raise or lower the signal. An outline of the steps:
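HepG2 transiently transfected with a multiplexed cis-promoter reporter library read endogenous FOXA2 activity. After 24 h compound exposure, reporter mRNA was quantified by RT-PCR, HpaI digestion and capillary electrophoresis. Bidirectional fit against DMSO.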

Assay [5] can be described thus: ATG_FoxO_CIS: Attagene CIS-FACTORIAL HepG2 Assay for human Forkhead box O (FoxO) (AID 2282943). The conditions noted are these: HepG2 Attagene cis-reporter, FoxO element, mRNA; actives raise or lower the signal. The essentials:
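HepG2, transient MRTU transfection (cis element, endogenous TFs). Dose 24 h. TriZol RNA → oligo(dT) RT → PCR → 6-FAM primer extension → HpaI cut → CE. Gain/loss vs DMSO.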

Assay [6] in a line: ATG_GATA_CIS: Attagene CIS-FACTORIAL HepG2 Assay for human GATA Binding Protein (AID 2282944). The conditions noted are these: HepG2 GATA cis-element reporter, Attagene multiplex mRNA; actives raise or lower the signal. The essentials: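 Reporter transcripts from a GATA cis-regulated unit, among multiplexed reporters in transfected HepG2 cells, were measured by RT-PCR with capillary electrophoresis after 24 h dosing. Induction or loss scored relative to DMSO.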

Assay [7] in a line: ATG_GLI_CIS: Attagene CIS-FACTORIAL HepG2 Assay for human Zinc Finger Protein GLI1 (AID 2282945). The following applies: HepG2, Attagene cis-factorial reporter mRNA, GLI element; actives raise or lower the signal. An outline of the steps: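 Bidirectional curve fits relative to DMSO, using reporter mRNA levels from RT-PCR plus capillary electrophoresis. Cells were HepG2 transiently carrying cis-regulated reporter constructs, harvested 24 h after dosing.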

In assay [8] the target is Bile acid receptor (Homo sapiens) (UniProt Q96RI1). As to the kind of experiment: ATG_IR1_CIS: Attagene CIS-FACTORIAL HepG2 Assay for human Nuclear Receptor Subfamily 1 Group H Member 4 (NR1H4), IR1 submotif (AID 2282946). The following applies: IR1 reporter transcription, actives raise or lower the signal. An outline of the steps:
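Cells (human HepG2) carry transiently transfected cis-promoter reporter transcription units. Compounds are incubated 24 h, total RNA is reverse-transcribed and amplified, and labelled fragments are resolved by capillary electrophoresis. Curves use DMSO as baseline.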

Assay [9] is described as follows: ATG_ERE_CIS: Attagene CIS-FACTORIAL HepG2 Assay for Estrogen Response Element (ERE) (AID 2282940). The following applies: HepG2 ERE cis-reporter, Attagene RNA transcript; actives raise or lower the signal. An outline of the steps: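 After 24 h compound treatment, RNA from transfected HepG2 cells was reverse-transcribed, reporter cDNA PCR-amplified, FAM-labelled, HpaI-cut and resolved by capillary electrophoresis. ERE-driven cis reporter transcripts reflect endogenous factors; gain or loss scored against DMSO.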

Assay [10] is described as follows: ATG_GRE_CIS: Attagene CIS-FACTORIAL HepG2 Assay for human Glucocorticoid Response Elements (GRE) (AID 2282947). The conditions noted are these: HepG2 GRE cis-reporter, Attagene multiplex mRNA; actives raise or lower the signal. The essentials: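 Transient MRTU transfection of human HepG2 liver cells; cis-regulated reporters report endogenous factors. 24 h dosing → RNA isolation → RT-PCR → 6-FAM primer extension → HpaI cut → CE fragment analysis. Bidirectional fit, DMSO negative control.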

Chain of Hepatocyte nuclear factor 3-beta (Homo sapiens) (Q9Y261 whole entry, looked up): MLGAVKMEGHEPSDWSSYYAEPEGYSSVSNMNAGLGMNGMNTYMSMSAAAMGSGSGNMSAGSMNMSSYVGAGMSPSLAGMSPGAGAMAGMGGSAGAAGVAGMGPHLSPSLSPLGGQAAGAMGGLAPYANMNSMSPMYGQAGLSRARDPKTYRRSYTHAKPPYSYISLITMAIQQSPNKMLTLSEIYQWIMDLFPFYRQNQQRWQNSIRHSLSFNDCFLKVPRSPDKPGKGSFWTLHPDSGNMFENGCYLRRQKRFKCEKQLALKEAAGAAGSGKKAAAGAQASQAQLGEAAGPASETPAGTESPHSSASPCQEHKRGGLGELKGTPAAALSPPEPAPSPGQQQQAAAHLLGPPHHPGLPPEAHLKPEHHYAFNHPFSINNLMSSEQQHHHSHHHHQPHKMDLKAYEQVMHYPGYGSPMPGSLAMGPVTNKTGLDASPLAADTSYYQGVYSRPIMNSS
Chain of Bile acid receptor (Homo sapiens) (Q96RI1 whole entry, looked up, the tested form may be a part): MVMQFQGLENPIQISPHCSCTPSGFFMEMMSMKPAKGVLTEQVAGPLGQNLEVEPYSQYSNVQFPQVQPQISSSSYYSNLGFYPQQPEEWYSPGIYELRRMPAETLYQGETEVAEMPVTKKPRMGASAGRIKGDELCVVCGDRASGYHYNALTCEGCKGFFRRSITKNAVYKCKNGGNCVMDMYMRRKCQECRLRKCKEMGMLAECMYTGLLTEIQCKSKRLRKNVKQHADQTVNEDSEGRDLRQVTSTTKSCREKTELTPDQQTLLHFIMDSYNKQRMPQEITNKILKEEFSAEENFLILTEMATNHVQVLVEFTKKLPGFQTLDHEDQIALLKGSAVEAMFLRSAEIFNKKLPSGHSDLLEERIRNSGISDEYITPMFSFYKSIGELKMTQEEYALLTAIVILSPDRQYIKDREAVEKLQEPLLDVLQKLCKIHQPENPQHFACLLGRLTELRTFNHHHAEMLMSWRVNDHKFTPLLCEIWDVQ

Take `Oc1cccc2cccnc12`: in assay [1], the concentration at half-maximal activity (AC50) is 70.1 µM (active). For the same molecule, the call in [1], in assay [2], in [3], in assay [4], in assay [5] and in [6] was inactive. In addition, the call in assay [7] and in assay [8] was inactive.

In the case of `CC1CN1P(=O)(N1CC1C)N1CC1C` (centres undefined), the molecule was classed as inactive in [1], in [2], in assay [9], in assay [3], in assay [4] and in assay [5]. For the same molecule, the result in assay [6] and in [7] was inactive.

For the molecule `CC1(C)Cc2cccc(O)c2O1`, the molecule was called inactive in [1], in assay [2], in assay [9], in [3], in assay [4] and in assay [5]. For the same molecule, the molecule was classed as inactive in assay [6] and in assay [7].

As to `CNC(=O)O/N=C/C(C)(C)S(C)=O` (centres undefined), the result in [1], in assay [2], in assay [3], in assay [4], in assay [5] and in assay [6] was inactive. For the same molecule, the call in [7], in assay [8] and in assay [10] was inactive. Besides, in [9], the AC50 was 84.1 µM (active).

Take `N#CN=C(N)N`: the molecule was classed as inactive in assay [1], in assay [2], in assay [9], in assay [3], in assay [4] and in assay [5]. Also, the result in assay [6], in [7] and in assay [8] was inactive.

Take `CCN(CC)C(=O)Cl`: the call in [1], in assay [2], in [3], in [4], in assay [5] and in assay [6] was inactive. Besides, the result in [7], in [8] and in [10] was inactive. In addition, the AC50 in [9] is 27.7 µM (active).

As for `CC(C)C1CCC(Cc2ccc(Cl)cc2)C1(O)Cn1cncn1` (centres undefined), the call in assay [1], in assay [2], in assay [9], in [3], in [4] and in assay [5] was inactive. Further, the call in assay [6], in [7], in assay [8] and in [10] was inactive.

For the molecule `CCOP(OCC)OCC`, the call in [1], in assay [2], in [9], in [3], in assay [4] and in [5] was inactive. In addition, the result in [6], in assay [7] and in assay [8] was inactive.

For `CC(=[OH+])/C=C(/C)[O-].CC(=[OH+])/C=C(/C)[O-].CC(=[OH+])/C=C(/C)[O-].[Al]`, the molecule was classed as inactive in [1], in assay [2], in assay [9], in assay [3], in [4] and in assay [5]. Moreover, the molecule was classed as inactive in assay [6], in assay [7], in assay [8] and in assay [10].

As for `COP(=O)(OC)O/C(=C\Cl)c1cc(Cl)c(Cl)cc1Cl`, the AC50 was 37 µM (active) in assay [1], 4.11 µM (active) in [9] and 130 µM (active) in [7]. For the same molecule, the molecule was called inactive in assay [2], in [3], in [4], in assay [5], in [6] and in assay [8].

`c1ccc(N=NNc2ccccc2)cc1`: the AC50 in [1] was 83.5 µM (active); in [9] it was 26.3 µM (active); in assay [4], 25.7 µM (active); in assay [7], 163 µM (active). Also, the molecule was classed as inactive in [2], in assay [3], in [5] and in assay [6].

Turning to `C[C@H]1CCCC(=O)CCC/C=C/c2cc(O)cc(O)c2C(=O)O1`, the AC50 is 10.2 µM (active) in assay [1], 0.00291 µM (active) in assay [9], 7.35 µM (active) in assay [3] and 10.3 µM (active) in assay [5]. Besides, the result in [2], in assay [4], in assay [6] and in [7] was inactive.

Regarding `O=C(O)Cc1ccccc1`, the molecule was classed as inactive in assay [1], in [2], in [9], in assay [3], in [4] and in assay [5]. In addition, the result in [6], in assay [7] and in assay [8] was inactive.

As to `CC(C)c1ccc(CO)cc1`, the outcome in assay [1], in assay [2], in assay [9], in assay [3], in [4] and in [5] was inactive. The outcome in assay [6], in [7] and in [8] was inactive.

`C=CC(=O)OCCCCCC(C)C`: the outcome in assay [1], in assay [2], in [9], in assay [3], in assay [4] and in [5] was inactive. Besides, the outcome in assay [6], in assay [7] and in [8] was inactive.

On to `CC1(C)CCC(Cc2ccc(Cl)cc2)C1(O)Cn1cncn1` (centres undefined), for which the molecule was classed as inactive in assay [1], in assay [2], in assay [3], in assay [4], in assay [5] and in assay [6]. Further, the outcome in assay [7] and in [8] was inactive. The concentration at half-maximal activity (AC50) in assay [9] is 7.52 µM (active).

As to `OCc1ccco1`, the molecule was called inactive in assay [1], in assay [2], in [9], in assay [3], in [4] and in assay [5]. The outcome in assay [6], in assay [7] and in assay [8] was inactive.

On to `C=C(C)C#N`, for which the molecule was called inactive in [1], in [2], in assay [9], in assay [3], in assay [4] and in assay [5]. Moreover, the outcome in assay [6], in [7] and in assay [8] was inactive.

Turning to `N#CCCO`, the molecule was called inactive in [1], in assay [2], in assay [9], in [3], in assay [4] and in [5]. The molecule was classed as inactive in [6], in assay [7], in assay [8] and in assay [10].

For `CCC(C)c1cccc(C(C)CC)c1O` (centres undefined), the molecule was called inactive in assay [1], in [2], in [9], in assay [3], in [4] and in [5]. In addition, the molecule was classed as inactive in assay [6], in assay [7] and in [8].

Consider `CCCCP(CCCC)CCCC`, for which the outcome in assay [1], in [2], in assay [3], in [4], in assay [5] and in assay [6] was inactive. The molecule was classed as inactive in [7] and in [8]. Further, the AC50 in assay [9] is 72.5 µM (active).

`COc1cc2c(cc1OC)[C@@]13CCN4CC5=CCO[C@H]6CC(=O)N2[C@H]1[C@H]6[C@H]5C[C@H]43`: the molecule was classed as inactive in assay [1], in assay [2], in [9], in assay [3], in assay [4] and in [5]. Moreover, the molecule was classed as inactive in assay [6] and in [7].

As to `CCOP(=S)(OCC)Oc1ccc(S(C)=O)cc1` (centres undefined), the outcome in [1], in [2], in assay [9], in assay [3], in assay [4] and in assay [5] was inactive. Besides, the call in assay [6] and in assay [7] was inactive.

Take `O=C(O)C(F)(F)C(F)(F)C(F)(F)C(F)(F)C(F)(F)C(F)(F)C(F)(F)C(F)(F)C(F)(F)C(F)(F)F`: the AC50 in [1] is 24.7 µM (active) and 14.8 µM (active); in [2], 138 µM (active); in assay [6], 148 µM (active); in [7], 174 µM (active). For the same molecule, the call in [2], in [3], in assay [4], in [5], in assay [6] and in [7] was inactive. Also, the outcome in [8] was inactive.

Turning to `O=[N+]([O-])c1ccc(O)c([N+](=O)[O-])c1`, the call in assay [1], in [2], in assay [9], in assay [3], in assay [4] and in [5] was inactive. Besides, the outcome in assay [6] and in assay [7] was inactive.

Regarding `[O-][Cl+2]([O-])O`, the result in assay [1], in assay [2], in [9], in [3], in assay [4] and in assay [5] was inactive. The molecule was called inactive in assay [6], in [7] and in [8].
